In PubChem BioAssay (Tox21):
Results filed as inconclusive are left out. Calls of active or inactive are those of the source. The call rests on the fitted dose curve.

Legend:
[1] = molecular target: Acetylcholinesterase (Homo sapiens) (UniProt P22303); assay: Acetylcholinesterase (AChE) small molecule antagonists: colormetric cell-based qHTS assay (AID 1347395); further: nearly all actives have a fitted effect of over 30% in size
Procedure, shortened: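 AChE inhibition read colorimetrically via DTNB–thiocholine in SH-SY5Y cells. Compound 30 min, substrate 90 min, both 37 C.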

[2] = molecular target: Acetylcholinesterase (Homo sapiens) (UniProt P22303); assay: Acetylcholinesterase (AChE) small molecule antagonists: enzyme-based qHTS assay (AID 1347397); settings: Potency: AChE enzyme activity inhibition; outcome: AChE enzyme activity inhibition; further: nearly all actives have a fitted effect of over 55% in size
Procedure, shortened: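 First, recombinant human AChE (50 mU/mL as dispensed) received test compound or DMSO. Second, plates stood 30 min at room temperature. Third, DTNB and acetylthiocholine were added, followed by 10 min at room temperature and colorimetric detection.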

[3] = molecular target: Acetylcholinesterase (Homo sapiens) (UniProt P22303); assay: Acetylcholinesterase (AChE) small molecule antagonists: fluorescence cell-based qHTS assay (AID 1347398); settings: Potency: AChE activity; outcome: AChE activity; further: nearly all actives have a fitted effect of over 50% in size
Procedure, shortened: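 Homogeneous quantitative HTS format. SH-SY5Y cells seeded at 2,000 per well settle overnight at 37 C. Compound pretreatment runs 30 min (37 C, 5% CO2); substrate/probe mix then reacts 40 min at RT before reading 490/520 nm.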

[4] = molecular target: Acetylcholinesterase (Homo sapiens) (UniProt P22303); assay: Acetylcholinesterase (AChE) small molecule antagonists: enzyme-based qHTS assay with human liver microsomes (AID 1347399); settings: Potency: qHTS inhibition; outcome: qHTS inhibition; further: nearly all actives have a fitted effect of over 60% in size
Procedure, shortened: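 Recombinant human AChE (50 mU/mL in the enzyme mix) and human liver microsomes (0.25 mg/mL final) were preincubated with compound and NADPH (0.25 mg/mL final) for 30 min at 37 C. Acetylthiocholine/DTNB was then added; thiocholine was read colorimetrically after 10 min at room temperature.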
On the % scale 0 is the no-effect control and ±100 the full control effect.

Sequence of Acetylcholinesterase (Homo sapiens) (P22303 whole entry, looked up): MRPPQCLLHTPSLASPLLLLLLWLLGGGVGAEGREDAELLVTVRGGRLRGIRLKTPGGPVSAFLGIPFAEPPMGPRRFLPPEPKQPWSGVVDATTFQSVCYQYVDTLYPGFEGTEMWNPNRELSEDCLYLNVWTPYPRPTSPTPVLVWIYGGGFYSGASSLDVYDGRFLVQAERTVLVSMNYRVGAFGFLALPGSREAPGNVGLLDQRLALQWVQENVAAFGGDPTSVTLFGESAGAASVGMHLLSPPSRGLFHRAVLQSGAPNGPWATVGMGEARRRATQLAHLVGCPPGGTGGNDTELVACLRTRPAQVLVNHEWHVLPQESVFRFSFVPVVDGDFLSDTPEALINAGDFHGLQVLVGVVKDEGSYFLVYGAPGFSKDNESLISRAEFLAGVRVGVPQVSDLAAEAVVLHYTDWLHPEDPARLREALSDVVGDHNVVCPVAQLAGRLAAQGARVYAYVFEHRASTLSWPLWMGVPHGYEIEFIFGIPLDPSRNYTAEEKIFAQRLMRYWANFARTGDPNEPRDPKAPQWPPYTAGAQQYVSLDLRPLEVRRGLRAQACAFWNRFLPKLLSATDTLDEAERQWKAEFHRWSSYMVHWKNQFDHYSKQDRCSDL

CCCCC/C=C\CCC=O
inactive: Potency [1] | Potency [2] | Potency [3] | Potency [4]

CCN(CC)C(C)=O
inactive: Potency [1] | Potency [2] | Potency [3] | Potency [4]

CCC1(C)C(=O)N(Cl)C(=O)N1Cl (stereo unspecified)
inactive: Potency [1] | Potency [2] | Potency [3] | Potency [4]

CC1=CCC(=C(C)C)CC1
inactive: Potency [1] | Potency [2] | Potency [3] | Potency [4]

OC1CCCCC1c1ccccc1 (stereo unspecified)
inactive: Potency [1] | Potency [2] | Potency [3] | Potency [4]

O=C(O)c1c(O)c(-c2ccccc2)nc2ccccc12
inactive: Potency [1] | Potency [2] | Potency [3] | Potency [4]

Cc1ccc(C2OC[C@@H]3OC(c4ccc(C)cc4)O[C@H]([C@H](O)CO)[C@@H]3O2)cc1 (stereo partly specified)
inactive: Potency [1] | Potency [2] | Potency [3] | Potency [4]

O=P(O)(O)Oc1ccccc1
inactive: Potency [1] | Potency [2] | Potency [3] | Potency [4]

C=C(C)[C@@H]1CC[C@@H](C)C[C@@H]1O
inactive: Potency [1] | Potency [2] | Potency [3] | Potency [4]

COc1cc(C)ccc1C(C)C
inactive: Potency [1] | Potency [2] | Potency [3] | Potency [4]

CC(C)Cn1cnc2c(N)nc3ccccc3c21
inactive: activity, negative = inhibition [1] -1.3% [at 23.6 µM] | activity change, negative = inhibition [2] -0.415% [at 23.6 µM] | activity change, negative = inhibition [3] -8.86% [at 23.8 µM] | activity change, negative = inhibition [4] 1.68% [at 23.6 µM]

CCC(Cl)C(Cl)C(Cl)CC(Cl)C(Cl)C(C)Cl (stereo unspecified)
inactive: Potency [1] | Potency [2] | Potency [3] | Potency [4]

CCCCC(CC)COC(=O)c1ccccc1O (stereo unspecified)
inactive: Potency [1] | Potency [2] | Potency [3] | Potency [4]

c1ccc(-c2nc3ccccc3[nH]2)cc1
inactive: Potency [1] | Potency [2] | Potency [3] | Potency [4]

Cc1cccc(Cl)c1
inactive: Potency [1] | Potency [2] | Potency [3] | Potency [4]

Cc1cc(O)c2c(O)c3c(O)cccc3cc2c1
inactive: Potency [1] | Potency [2] | Potency [3] | Potency [4]

CCCCCc1ccc(N)cc1
inactive: Potency [1] | Potency [2] | Potency [3] | Potency [4]

Cc1cccc(N(C)C(=S)Oc2ccc3c(c2)CCC3)c1
inactive: Potency [1] | Potency [2] | Potency [3] | Potency [4]

Nc1nnc(-c2ccc([N+](=O)[O-])o2)o1
inactive: Potency [1] | Potency [2] | Potency [3] | Potency [4]

Nc1nc(Cl)nc2c1ncn2[C@@H]1O[C@H](CO)[C@@H](O)[C@@H]1F
inactive: Potency [1] | Potency [2] | Potency [3] | Potency [4]

NC(=O)c1ccccc1[N+](=O)[O-]
inactive: Potency [1] | Potency [2] | Potency [3] | Potency [4]

CCN(CC)C(=O)N1CCN(C)CC1
inactive: Potency [1] | Potency [2] | Potency [3] | Potency [4]

O=CC1CC1
inactive: Potency [1] | Potency [2] | Potency [3] | Potency [4]

CCCCCCOC(=O)CCCCC
inactive: Potency [1] | Potency [2] | Potency [3] | Potency [4]

O=C1OC(OC(=O)c2cccnc2Nc2cccc(C(F)(F)F)c2)c2ccccc21 (stereo unspecified)
inactive: Potency [1] | Potency [2] | Potency [3] | Potency [4]

CCCCCCCCCCCCCCCC
inactive: Potency [1] | Potency [2] | Potency [3] | Potency [4]

Cc1c(C(=O)NCCO)[n+](=O)c2ccccc2n1[O-]
inactive: Potency [1] | Potency [2] | Potency [3] | Potency [4]

COc1cc(-c2nc(NC(=O)c3cc4cc(C)cc(C)c4n3CC(=O)O)sc2CCC2CCCCC2)c(OC)cc1Cl
inactive: Potency [1] | Potency [2] | Potency [3] | Potency [4]

CCCCCCCC/C=C\CCCCCCCC(=O)OCCO
inactive: Potency [1] | Potency [2] | Potency [3] | Potency [4]

CCCCOc1ccc(OCCCN2CCOCC2)cc1
inactive: Potency [1] | Potency [2] | Potency [3] | Potency [4]

CCCCCCCCCCCCOC(C)=O
inactive: Potency [1] | Potency [2] | Potency [3] | Potency [4]

CC1=CC=C(C(C)C)CC1
inactive: Potency [1] | Potency [2] | Potency [3] | Potency [4]

O=C(O)C1CCC1
inactive: Potency [1] | Potency [2] | Potency [3] | Potency [4]

CCOC(=O)/C=C(C)/C=C/C=C(C)/C=C/c1c(C)cc(OC)c(C)c1C
inactive: Potency [1] | Potency [2] | Potency [3] | Potency [4]

CCN(CC)C(=O)Nc1ccc(OCC(O)CNC(C)(C)C)c(C(C)=O)c1 (stereo unspecified)
inactive: Potency [1] | Potency [2] | Potency [3] | Potency [4]

C1C[C@@H]2[C@H]3CC[C@H](C3)[C@@H]2C1
inactive: Potency [1] | Potency [2] | Potency [3] | Potency [4]

C=COCCOCCOCCOC=C
inactive: Potency [1] | Potency [2] | Potency [3] | Potency [4]

O=CN1CCCCC1
inactive: Potency [1] | Potency [2] | Potency [3] | Potency [4]

CC1CCCO1 (stereo unspecified)
inactive: Potency [1] | Potency [2] | Potency [3] | Potency [4]

Nc1ccc(C(=O)OCCCOC(=O)c2ccc(N)cc2)cc1
inactive: Potency [1] | Potency [2] | Potency [3] | Potency [4]

OCCC(O)CO (stereo unspecified)
inactive: Potency [1] | Potency [2] | Potency [3] | Potency [4]

Cc1ccccc1N=Nc1ccc(N=Nc2c(O)ccc3ccccc23)c(C)c1
inactive: Potency [1] | Potency [2] | Potency [3] | Potency [4]

CCCCC(CC)CN (stereo unspecified)
inactive: Potency [1] | Potency [2] | Potency [3] | Potency [4]

COc1ncnc(NS(=O)(=O)c2ccc(N)cc2)c1OC
inactive: Potency [1] | Potency [2] | Potency [3] | Potency [4]
